# Results from PubChem BioAssay (NCI).
# Where “and” joins values, the source holds several entries; their conditions need not be identical. Equal entries are not always repeated. The panel holds about 83,000 compounds, 20% with a hit somewhere; the sample as a whole holds those more often.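 Cell lines were cultured in 96-well plates, exposed to a single compound concentration, and assessed for percent growth 48 hours later.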 Values without a mark were called inactive. Calls of active or inactive are those of the source. How the source made its calls: active means growth percent below 10; inactive means the rest.
# Tested on: RPMI-8226 leukemia
# Assay: NCI-60 one-dose screen, 48 h (100 = growth as untreated, 0 = no growth, -100 = all killed)
# Details: 10 µM unless noted
row,Compound,growth
1,O=C(/C=C/c1ccccc1)c1ccccc1,32%
2,OC1COC(OCc2ccccc2)C(O)C1O (stereo not drawn),103%
3,COc1cc(C(O)C2C(=O)OCC2C2(c3ccc4c(c3)OCO4)SCCCS2)cc(OC)c1OC (stereo not drawn),98.9%

# Tested on: OVCAR-8 ovarian
# Assay: as above
# Details: 10 µM unless noted
row,Compound,growth
1,CCc1cc(C)cc(O)c1,105%
2,NN1CCOC(c2ccccc2)C1 (stereo not drawn),103%
3,ClCCOCCOc1ccc(C2CCCCC2)cc1,97.1%
4,O=c1n(CC2CO2)c(=O)n(CC2CO2)c(=O)n1CC1CO1 (stereo not drawn),64.4%
5,Cc1ccc(S(=O)(=O)c2ccccc2)cc1,55.1%
6,O=C(/C=C/c1ccccc1)c1ccccc1,103%
7,Cc1cc(-c2ccc(N=Nc3ccc4c(S(=O)(=O)O)cc(S(=O)(=O)O)c(N)c4c3O)c(C)c2)ccc1N=Nc1ccc2c(S(=O)(=O)O)cc(S(=O)(=O)O)c(N)c2c1O,101%
8,c1ccc(CNCCNCc2ccccc2)cc1,124%
9,Cc1cc2ccccc2cn1,102%
10,CCCCCCCCCCCCCCCc1ccc(N)c(OC2OC(CO)C(O)C(O)C2O)c1 (stereo not drawn),87.1%
11,O=C(O)CCCl,104%
12,C#CCOC(=O)Nc1ccccc1,103%
13,CC(C)C(C)(C)c1ccc(O)cc1,106%
14,Cc1cc(-c2cc(C)c(O)c(C)c2)cc(C)c1O,95%
15,CC1(C)COC(=S)N1,103%
16,CCOC(=O)c1c(C)cc(=O)oc1C,111%
17,CC[C@H](CC[C@@H](C)[C@H]1CC[C@H]2[C@@H]3CC=C4C[C@@H](O)CC[C@]4(C)[C@H]3CC[C@]12C)C(C)C,98.9% and 105%
18,CN1CNC(=O)NC1,106% and 98.6%

row,Compound,growth
1,CC1CCC2(OC1)OC1CC3C4CC=C5CC(O)CCC5(C)C4CCC3(C)C1C2C (stereo not drawn),102%
2,COc1cc(C(O)C2C(=O)OCC2C2(c3ccc4c(c3)OCO4)SCCCS2)cc(OC)c1OC (stereo not drawn),102%
3,Nc1nc(N)c2[nH]cnc2n1,70.4%
4,Cn1cnc([N+](=O)[O-])c1Sc1ncn[nH]1,73.8%
5,O=c1[nH]cnc2c1ncn2C1OC(CO)C(O)C1O (stereo not drawn),106% and 100% and 103%
6,CC(=O)OCC1OC(OC(C)=O)C(OC(C)=O)C(OC(C)=O)C1OC(C)=O (stereo not drawn),97.5% and 99.7%
7,O=C1c2c(O)ccc(O)c2C(=O)c2c(NCCNCCO)ccc(NCCNCCO)c21,-41.6% (active)
8,c1ccc(-c2nc3ccccc3s2)cc1,88.3%
9,CCCCCCCCCCCCCCCCC(C(=O)O)C(O)(CC(=O)O)C(=O)O (stereo not drawn),111%
10,Nc1cc(N)c(N)cc1N,63.3%
11,O=[N+]([O-])c1cccc(SSc2cccc([N+](=O)[O-])c2)c1,100%
12,Oc1ccc(Cc2ccccc2Cl)c(O)c1,104%
13,OCCN1CCCCCCC1,101%
14,CC1CCC(C(C)C)C(NNC(N)=O)C1 (stereo not drawn),100%
15,Fc1ccc([I+]c2ccc(F)cc2)cc1,46.1%
16,CC1=C/C(O)CC(=O)Cc2nc(co2)C(=O)N2CCC=C2C(=O)OC(C(C)C)C(C)/C=C\C(=O)NC/C=C\1 (stereo not drawn),74%
17,O=C1OC(c2ccccc2)=N/C1=C\c1ccccc1,100%
